High-throughput results as filed in PubChem.
Pf Dd2 inh = qHTS Primary assay for Inhibitors of Plasmodium falciparum Dd2 growth in vitro; P. falciparum Dd2 growth, SYBR Green, 72 h; Potency, µM (highest dose often 28.9 µM), for the others: at the highest dose activity, negative = inhibition, hits mostly inhibitors; 4.3% of 120,000 active; active means well fitted inhibition curve with a large enough effect;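 further: plate controls were DMSO vehicle for no effect and reference drug for full effect; nearly all actives have a fitted effect of over 65% in size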
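Readout: SYBR Green fluorescence, 485 nm excitation, 535 nm emission, after ~16 h lysis at 37C. Before that, Dd2-infected red cells (2.5% hematocrit) grew 72 h with compound, 29 uM top final concentration.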
Active calls of the source: *; [ ] = dose if it differs, or a comment. Shown is part of a subset that was picked to be rich in hits. Potency means the concentration at half of the fitted maximal effect.

Results for C[C@@H](NC(=O)Cc1ccccc1)c1c(-c2ccc(Cl)cc2)noc1C(=O)O ?
Pf Dd2 inh: -5.5%[44.1 µM]

Results for O=C(CCc1ccccc1)N1CCC2(CC1)CC(N(C(=O)c1ccccc1)C1CC1)CCO2 (stereo not drawn) ?
Pf Dd2 inh: -1.8%

What do the screens show for `CCN(CC)CC[C@H]1CN(C(=O)c2ccc(OC)cc2)CC[C@H]1CC(=O)O`?
Pf Dd2 inh: -11.1%[44.1 µM]

Results for COc1ccc(C(=O)N2C[C@@H]3C[C@H](C2)c2c(-c4cccs4)ccc(=O)n2C3)cc1 ?
Pf Dd2 inh: -9.3%[44.1 µM]

How did COc1ccc(-c2onc(C)c2C(=O)N2CCC(Cc3ccc(F)cc3)CC2)cc1 do in these assays?
Pf Dd2 inh: -5.2%

Results for CC(C)C(=O)NCc1ccc(C(=O)N2CCC3(CCNCC3)CC2)cc1 ?
Pf Dd2 inh: -14.8%

Results for CCOc1ccccc1NC(=O)Cn1c(N2CCOCC2)nc(C)cc1=O ?
Pf Dd2 inh: -22.6%

How did Cn1ncc(N2CCCC(CC(=O)O)C2)cc1=O (stereo not drawn) do in these assays?
Pf Dd2 inh: 13.9%

Results for CN(CC1CCOCC1)C(=O)NC1CCCC1 ?
Pf Dd2 inh: -2.2%

How did Cc1ccc(C(=O)N2CCC(N3C(=O)C(O)C34CCCCC4)CC2)s1 (stereo not drawn) do in these assays?
Pf Dd2 inh: -29.0%

What do the screens show for `COCCOC1CCOC2(CCN(C(=O)c3nn(C)c4ccccc34)CC2)C1` (stereo not drawn)?
Pf Dd2 inh: 5.62µM*

How did COC(=O)c1ccccc1NC(=O)CSc1nc(=O)cc(N)n1-c1ccccc1 do in these assays?
Pf Dd2 inh: 55.2%

What do the screens show for `CS(=O)(=O)N1CCC(C2CCN(C(=O)c3cccc(C#N)c3)C2)CC1` (stereo not drawn)?
Pf Dd2 inh: 4.0%

How did Fc1cccc(-c2nnn3c2nc(NC2CCCCC2)c2ccccc23)c1 do in these assays?
Pf Dd2 inh: 8.91µM*

What do the screens show for `CCN(CC)CCSc1nc2ccccc2c(=O)n1-c1ccc(Cl)cc1`?
Pf Dd2 inh: 7.94µM*

What do the screens show for `COc1ccc(OC)c(NC(=O)Cn2c(-c3ccc(F)cc3)nc(C)c(CCO)c2=O)c1`?
Pf Dd2 inh: -8.8%

Results for Cc1cc(C)cc(N2CCC(NC(=O)c3cc(F)cc(F)c3)C2=O)c1 (stereo not drawn) ?
Pf Dd2 inh: inactive

How did Cc1cccc(C(=O)Nc2c(-c3ccccc3)nc3cc(C)ccn23)c1 do in these assays?
Pf Dd2 inh: -4.4%

Results for COCC1CN(C2CCC2)CC12CCN(C(=O)c1ccc(OC)c(F)c1)CC2 (stereo not drawn) ?
Pf Dd2 inh: 5.01µM*

How did CC(=O)c1ccc(NC(=O)NC[C@H]2C[C@@H]3CCN2C[C@@H]3c2cc(-c3cccs3)nc(C)n2)cc1 do in these assays?
Pf Dd2 inh: inactive

How did O=C(NCCSc1c(-c2ccccc2)[nH]c2ccccc12)c1ccc(S(=O)(=O)N2CCOCC2)cc1 do in these assays?
Pf Dd2 inh: 10µM*

How did O=[N+]([O-])c1ccc(Cl)nc1N1CC2CCC(C1)N2CC(F)(F)F do in these assays?
Pf Dd2 inh: -24.4%

What do the screens show for `Cn1cc(C(=O)N2CCCC(Cc3noc(-c4cccnc4)n3)C2)cn1` (stereo not drawn)?
Pf Dd2 inh: -7.7%

Results for COCCO[C@H]1C(=O)N(C2CCN(Cc3c[nH]c4ccccc34)CC2)[C@H]1c1ccncc1 ?
Pf Dd2 inh: inactive

How did COc1ccc(CNC(=O)CSc2ncc3c(n2)-c2cc(Cl)ccc2N(Cc2ccccc2)S3(=O)=O)cc1 do in these assays?
Pf Dd2 inh: -29.4%

What do the screens show for `O=C([C@@H]1C[C@H](F)CN1C(=O)Cc1ccccc1F)N1CCCCC1`?
Pf Dd2 inh: -11.3%

Results for O=c1c2ccccc2nc(/C=C/c2ccccc2)n1-c1ccccc1F ?
Pf Dd2 inh: inactive

What do the screens show for `CCc1cc(N2CCOC(c3ccc4cc(OC)ccc4c3)C2)nc(C)n1` (stereo not drawn)?
Pf Dd2 inh: -19.5%

How did COc1ccc(C(=O)N2CCn3c(nnc3[C@@H]3C[C@@H](O)CN3C(C)C)C2)cn1 do in these assays?
Pf Dd2 inh: 22.0%

How did Cn1cc(C(=O)N2CCC(F)(c3nc(-c4ccncc4)no3)CC2)cn1 do in these assays?
Pf Dd2 inh: -7.7%

Results for COc1cccc(C(=O)N[C@H]2[C@H](O)[C@H](O)C[C@@H]2c2ccccc2)c1 ?
Pf Dd2 inh: 2.8%[44.1 µM]

What do the screens show for `Cc1ccn2c(Nc3c(C)cccc3C)c(-c3ccsc3)nc2c1`?
Pf Dd2 inh: 11.2µM*

Results for CCCNC(=O)OC[C@H]1C[C@@H]2CCN1C[C@@H]2c1cc(C(CC)CC)nc(-c2ccncc2)n1 ?
Pf Dd2 inh: 1.41µM*

What do the screens show for `Cc1c(CN(C)Cc2cccc(C(=O)Nc3ccc(C#N)cc3)c2)cnn1C`?
Pf Dd2 inh: 14.6%

Results for CC(C)CCN1CCC2(CC1)CC(c1cccnc1)=NO2 ?
Pf Dd2 inh: -13.5%[44.1 µM]

Results for Cc1nccn1CCCN1CCC2(CC1)C(C(=O)O)CC(=O)N2C (stereo not drawn) ?
Pf Dd2 inh: -4.9%

How did CC(=O)c1ccc(NC(=O)c2sc3nc4c(cc3c2N)N2CCC4CC2)cc1 do in these assays?
Pf Dd2 inh: -14.6%
